# Test results: PubChem BioAssay AID504834 (National Center for Advancing Translational Sciences (NCATS), 2011)
# In all, about 320,000 compounds went through this assay and about 22,000 (6.9%) were called active. About 27% were inconclusive and are not listed. The call rests on the fitted dose curve; in most records, active means well fitted inhibition curve with a large enough effect; inconclusive means small, poorly fitted or top-dose-only effect, or another doubt; inactive means no such curve, though single readings can be large or run the other way. Shown is part of a subset that was picked to be rich in actives.
# Test: Primary qHTS for delayed death inhibitors of the malarial parasite plastid, 96 hour incubation
# Conditions: P. falciparum luciferase reporter growth; series mostly up to 28.7 µM; activity change, negative = inhibition: at the top concentration
# In short: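 Erythrocytes infected with luciferase-expressing P. falciparum were dispensed at 2% hematocrit and 0.05% parasitemia (final), then incubated with compounds 96 hours at 37 C in 5% CO2. Luminescence after detection reagent addition reported growth.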
# On the % scale 0 is the no-effect control and ±100 the full control effect; potency means the concentration at half of the fitted maximal effect.
SMILES,Potency,"activity change, negative = inhibition"
COc1ccc(C(=O)OCC(=O)Nc2ccc3[nH]c(=O)[nH]c3c2)c(OC)c1OC,,7.27% (inactive)
Cc1ccc(NC(=O)NNC(=O)c2sccc2-n2cccc2)cc1,,42.9% (inactive)
COc1ccc(CCNC(=O)COC(=O)C2CC2C)cc1 (stereo not drawn),,-20.6% (inactive)
CC1C(=O)Nc2ccc(S(=O)(=O)N3CCN(c4ccccc4F)CC3)cc2NC1=O (stereo not drawn),,0.196% (inactive)
COc1ccc(S(=O)(=O)N2CCCC2CNC(=O)C(=O)NC2CC2)cc1 (stereo not drawn),,2.54% (inactive)
Cc1ccc(SCCC(=O)NCc2ccccn2)cc1,,-27.1% (inactive)
COc1cc(-c2c(-c3ccc4c(c3)OCO4)noc2C)ccc1F,,-10.2% (inactive)
CCOc1ccc(N(CC(=O)NCc2ccc(OC)cc2)S(=O)(=O)c2c(C)noc2C)cc1,9.28 µM (active),
CN(CC(=O)Nc1c(Cl)cccc1Cl)C(=O)CNC(=O)C1CCCCC1,,-12.9% (inactive)
OC(CNCc1ccc(Cl)c(Cl)c1)c1ccccc1 (stereo not drawn),,1.84% (inactive)
COc1cc(C2C(C(=O)Nc3ccccc3OC)=C(C)Nc3ncnn32)ccc1O (stereo not drawn),,-6.58% (inactive)
Cc1cc(NC(=O)[C@H](C)NC(=O)c2ccco2)ccc1Br,,-0.221% (inactive)
O=C(Cc1ccc(S(=O)(=O)N2CCOCC2)s1)NCCC(c1ccccc1)c1ccccc1,7.38 µM (active),
CC1(C)SC2c3ccccc3C(=O)N2[C@@H]1C(=O)NCc1ccco1 (stereo partly drawn),5.22 µM (active),
COCCNC(=S)N(Cc1cccnc1)Cc1ccc(OC)c(OC)c1,,-15.1% (inactive)
O=C(NC1CCCC1)C(=O)c1c[nH]c2ccccc12,,4.04% (inactive)
COc1ccc(CCC(C)N2CCc3ccccc3C2)cc1 (stereo not drawn),,1.99% (inactive)

SMILES,Potency,"activity change, negative = inhibition"
CSCCC(NC(=O)c1ccco1)C(=O)Nc1cc(C)ccn1 (stereo not drawn),,157% (inactive)
Cc1nc(SCC(=O)N2CC(=O)Nc3ccccc32)c2c(C)c(C)sc2n1,,0% (inactive)
COc1ccc(-n2c(-c3ccccc3)nc3ccccc3c2=O)cc1,,5.13% (inactive)
NC(=O)c1cc(S(=O)(=O)N2CCCC2)ccc1OCc1ccc(F)cc1,,-13.7% (inactive)
NS(=O)(=O)c1ccc(NC(=S)NC(=O)c2cccnc2)cc1,,31.3% (inactive)
CC(=O)c1ccc(S(=O)(=O)N2CCC3(CC2)OCCO3)cc1,,-2.99% (inactive)
CC(C)Oc1ccc(S(=O)(=O)N2CCOCC2)cc1NC(=O)C1CCCC1,11.7 µM (active),
Cn1c(=O)n(C)c2cc(C(=O)Nc3ccc(Br)cc3)ccc21,,9.04% (inactive)
Cc1cc(C)c(C#N)c(SCC(=O)N(CC(C)C)C2CCS(=O)(=O)C2)n1 (stereo not drawn),,-12.5% (inactive)
CC(C)CC(=O)Nc1cc(C(F)(F)F)ccc1N1CCOCC1,,-85.5% (inactive)
N#Cc1cccc(CN2CCC(=O)N(CCO)CC2)c1,,93% (inactive)
N=c1c2c(-c3ccccc3)c(-c3ccccc3)n(Cc3ccccc3)c2ncn1CCCO,4.65 µM (active),
COc1ccc(COC(=O)c2ccc(Cl)c(S(=O)(=O)N3CCOCC3)c2)cc1F,14.7 µM (active),
CCn1nc(C)cc1C(=O)N1CCCC(C(=O)c2cccc(OC)c2)C1 (stereo not drawn),,20.3% (inactive)
O=C(Nc1ccccc1C(=O)NCCCn1ccnc1)c1ccc(Cl)cc1Cl,,-16.7% (inactive)
CCc1ccccc1NC(=O)/C(=C/c1ccccc1)c1ccccc1,8.28 µM (active),
